In article PMC4336329 (PLoS ONE, 2015):
The campaign covered roughly 310,000 compounds. About 14,000 (4.5%) showed an effect of 50% or more. Effects have a minus sign here. The sample holds strong results, similar compounds and a random draw of the others, so the mix is not that of the screen.

The compounds below were run against human ether-à-go-go-related gene (hERG) potassium channel (human, UniProt Q12809) (assay: primary screen, population patch clamp on CHO cells stably expressing hERG; higher = less effect of the substance).
Sequence of human ether-à-go-go-related gene (hERG) potassium channel (Q12809 whole entry, looked up): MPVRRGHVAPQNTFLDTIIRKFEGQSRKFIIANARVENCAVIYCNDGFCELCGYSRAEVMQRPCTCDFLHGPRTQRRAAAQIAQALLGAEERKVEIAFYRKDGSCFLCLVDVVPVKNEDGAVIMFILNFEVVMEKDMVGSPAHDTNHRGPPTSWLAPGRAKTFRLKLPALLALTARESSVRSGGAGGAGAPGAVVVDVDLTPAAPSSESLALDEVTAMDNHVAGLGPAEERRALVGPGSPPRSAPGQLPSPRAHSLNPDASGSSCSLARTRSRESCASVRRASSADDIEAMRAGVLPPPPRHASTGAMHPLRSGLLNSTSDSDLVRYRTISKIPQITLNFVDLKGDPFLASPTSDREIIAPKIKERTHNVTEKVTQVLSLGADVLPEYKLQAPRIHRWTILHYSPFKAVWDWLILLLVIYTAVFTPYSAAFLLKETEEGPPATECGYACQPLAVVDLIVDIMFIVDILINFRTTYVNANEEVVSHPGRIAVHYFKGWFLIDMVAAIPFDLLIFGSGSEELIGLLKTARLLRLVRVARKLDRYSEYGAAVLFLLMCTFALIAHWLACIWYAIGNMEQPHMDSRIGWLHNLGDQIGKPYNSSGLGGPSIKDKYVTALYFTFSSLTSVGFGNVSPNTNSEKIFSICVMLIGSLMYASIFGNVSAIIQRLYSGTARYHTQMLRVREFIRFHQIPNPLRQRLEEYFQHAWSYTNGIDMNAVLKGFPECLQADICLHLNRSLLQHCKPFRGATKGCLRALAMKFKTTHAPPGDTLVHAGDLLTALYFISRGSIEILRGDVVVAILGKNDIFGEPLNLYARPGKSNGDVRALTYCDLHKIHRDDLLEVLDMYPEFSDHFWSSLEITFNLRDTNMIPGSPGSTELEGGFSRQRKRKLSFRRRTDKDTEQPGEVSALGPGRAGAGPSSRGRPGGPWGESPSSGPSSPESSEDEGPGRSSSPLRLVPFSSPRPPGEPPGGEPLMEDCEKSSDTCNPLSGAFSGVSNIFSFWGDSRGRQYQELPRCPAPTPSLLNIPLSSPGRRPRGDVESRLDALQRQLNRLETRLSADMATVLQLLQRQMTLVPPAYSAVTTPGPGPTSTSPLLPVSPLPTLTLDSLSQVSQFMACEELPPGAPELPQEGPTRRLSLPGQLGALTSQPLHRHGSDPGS
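Further: peak tail current of the secondary pulse compared with the same well before compound.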

| Structure (SMILES) | hERG current change (%, negative = inhibition) at 10uM |
| --- | --- |
| CN(C)CCN1C(=O)C(O)=C(C(=O)c2ccco2)C1c1ccccc1F (stereo not drawn) | 11.9% |
| OCCC1CN(Cc2cccn2-c2cccnc2)CCN1CCc1ccccc1 (stereo not drawn) | -65.2% |
| O=C(C1CCCN(Cc2nc(-c3ccc(Cl)cc3)no2)C1)N1CCOCC1 (stereo not drawn) | 1.39% |
| Cc1ccc2oc(=O)cc(CN3CCCCC3)c2c1 | 15.9% |
| COc1ccc(C2c3ccc(O)cc3Oc3ncn(CCCO)c(=N)c32)cc1OC (stereo not drawn) | -6.28% |
| COc1ccc(OC)c(CCNC(=O)Cn2nc(C)c3c(C)n(-c4ccccc4)nc3c2=O)c1 | 5% |
| Cc1ccc(S(=O)(=O)N2c3ccccc3OCC2c2ccccc2)cc1 (stereo not drawn) | 23% |
| Cc1c2cnn(CC(=O)NCCCN3CCCCC3)c(=O)c2c(C)n1Cc1ccccc1 | 9.96% |
| CN(c1ccccc1)S(=O)(=O)c1cccc(NC(=O)Cn2cnc3ccccc3c2=O)c1 | -48.3% |
| COC(=O)c1ccc(N2CCN(C)CC2)c(NC(=O)c2ccc(-c3ccc(Cl)cc3)o2)c1 | 7.11% |
| C#CCOCCOCCOCCNc1nc(N2CCN(C(=O)CCCCCCCCCCNC(=O)[C@H](CCC(=O)O)n3cc(CCCCCN)nn3)CC2)nc(N2CCN(C(=O)CCCCCCCCCCNC(=O)[C@@H]([C@H](C)O)n3cc(C)nn3)CC2)n1 | 20.1% |
| CN1C(=O)C2(C(C#N)=C(N)N(c3ccc(Cl)cc3)C3=C2C(=O)CC(C)(C)C3)c2ccccc21 (stereo not drawn) | -6.79% |
| CCOCCCNC(=O)CCc1nnc2n(CCC(C)C)c(=O)c3ccccc3n12 | -22.5% |
| O=C(NCCN1CCN(C(=O)c2ccc(Br)cc2)CC1)c1ccc(Br)cc1 | -71.3% |
| CCN(CC(=O)NCc1ccc(Cl)cc1)C(=O)c1ccc(S(=O)(=O)N(C)C)cc1 | -33.2% |
| c1ccc2sc(SCSc3nc4ccccc4s3)nc2c1 | 15.8% |
| O=C(COc1ccccc1)NCC(=O)N1CCCCCC1 | 7.21% |
| CC(C)CC(=O)Nc1nc2c(c(=O)[nH]1)CCCC2 | 17.9% |
| Cc1cc(Cl)c(S(=O)(=O)NCc2cccnc2)cc1OCC(=O)NC1CCCCC1 | -53.2% |
| CN1CCC(=NNC(=O)COc2ccc(Cl)cc2)CC1 | 17.4% |
| COc1cccc(CC2(CO)CCCN(Cc3[nH]c4ccc(C)cc4c3C)C2)c1 (stereo not drawn) | -74.7% |

| Structure (SMILES) | hERG current change (%, negative = inhibition) at 10uM |
| --- | --- |
| CCc1ccccc1NC(=S)N(CCN(C)C)Cc1cccs1 | -22.4% |
| COc1ccccc1OCC(O)COC(N)=O (stereo not drawn) | 10.3% |
| CCC(c1nnnn1Cc1cccs1)N1CCN(C(=O)c2ccco2)CC1 (stereo not drawn) | -36.5% |
| CCOC(=O)c1c(C)nc2c(C)cccn12 | -6.9% |
| O=C(CSc1nnc(-c2ccco2)c(-c2ccco2)n1)c1ccccc1 | 4.5% |
| Cc1cc(C(=O)NCCCN2CCOCC2)n(-c2ccccc2)n1 | 19.3% |
| Cc1ccc(S(=O)(=O)NCCCNS(=O)(=O)c2ccc(C)cc2)cc1 | -17.9% |
| S=C(NCc1ccco1)Nc1ccccc1Cl | -52% |
| Cc1ccc(S(=O)(=O)Nc2c(C(=O)O)[nH]c3ccccc23)c(C)c1 | 8.39% |
| CC(=O)N1CCN(CCN=Cc2c(O)n(-c3ccc(F)cc3)c(=S)[nH]c2=O)CC1 | 22.1% |
| CN(CCCC(=O)Nc1ccncc1)S(=O)(=O)c1ccc(Cl)cc1 | -53.8% |
| CC(C)c1cc(C(=O)O)n(-c2ccccc2)n1 | 12.1% |
| CCn1cc(CN2CCC(n3nccc3NC(=O)Cc3ccccc3)CC2)cn1 | 7.27% |
| CCN(Cc1ccccc1)S(=O)(=O)c1ccc(C(=O)N(CCCN(C)C)c2nc3ccc(F)cc3s2)cc1.Cl | -12.6% |
| Cc1ccc(NC(=O)N2CCN(C(=O)C3CCCO3)CC2)cc1 (stereo not drawn) | 9.64% |
| COc1ccc(Nc2nc(N3CCN(S(=O)(=O)N(C)C)CC3)nc3ccccc23)cc1 | -5.03% |
| COc1ccc(CCNC(=O)CCn2c(=O)c3ccccc3n(CC(=O)NCC3CCCO3)c2=O)cc1OC (stereo not drawn) | 8.86% |
| O=C(COC(=O)/C=C/c1ccc(Cl)cc1)NC1CCCCCC1 | -1.22% |
| O=[N+]([O-])c1ccc(N2CCN(c3ccccc3)CC2)cc1 | 4.77% |
| Cc1nn(-c2nc3ccccc3s2)c(N)c1Sc1ccc(F)cc1 | 7.4% |
| O=C(Nc1ccc2c(c1)OCO2)c1ccc(N2C(=O)c3ccccc3C2=O)cc1 | -5.61% |

| Structure (SMILES) | hERG current change (%, negative = inhibition) at 10uM |
| --- | --- |
| COc1ccccc1N1CCN(CCCn2c(=S)[nH]c3ccccc3c2=O)CC1 | -61.6% |
| Cc1cccc(CN2CCN(CC(C)C)C(CCO)C2)n1 (stereo not drawn) | 17.7% |
| O=S(=O)(NCc1ccco1)c1cccc2cccnc12 | -22.3% |
| CC/C=C/C(=O)N1CC2(CC(c3cccc(NC(=O)COc4ccc(Cl)cc4)c3)=NO2)C[C@H]1C(N)=O (stereo partly drawn) | -64.7% |
| CCOc1ccc(N(CC(=O)Nc2ccccc2C(=O)NC(C)CC)S(C)(=O)=O)cc1 (stereo not drawn) | -13.3% |
| CN(CC(=O)Nc1cccc(F)c1)C(=O)CCCNC(=O)c1ccc(Cl)cc1 | -36.7% |
| Cc1cccc(Nc2nc(N)nc(CN3CCN(Cc4ccc5c(c4)OCO5)CC3)n2)c1 | -75.2% |
| Cc1onc(-c2ccccc2)c1C(=O)N1CCN(Cc2ccc3c(c2)OCO3)CC1.Cl | 17.5% |
| Cc1sc2ncnc(NCC(c3ccco3)N(C)C)c2c1C.O=C(O)C(=O)O (stereo not drawn) | -33.7% |
| COC(=O)c1c(C(=O)OC)n(CCCN)c2ccc(C)cc12.Cl | -77% |
| Cc1ccc(OCC(=O)N2CCCC(N3CCN(c4ccc(F)cc4)CC3)C2)cc1 (stereo not drawn) | -101% |
| CCn1c(SCC(=O)Nc2ccc(NC(=O)c3ccco3)c(OC)c2)nc2ccccc2c1=O | -20% |
| CCOC(=O)C1(CCc2ccccc2)CCN(CC(O)CO)CC1 (stereo not drawn) | -40.3% |
| O=C(CN1CCN(Cc2ccccc2F)C1=O)NC1CCCC1 | 1.87% |
| O=C(CCNC(=O)c1ccc([N+](=O)[O-])cc1)Nc1ccccc1N1CCCCC1 | -34.9% |
| CCCNC(=O)NCCc1ccncc1 | 7.09% |
| CCOC(=O)CN1CC23C=CC(O2)C(C(=O)Nc2ccc4c(c2)OCO4)C3C1=O (stereo not drawn) | 4.95% |
| O=C(CSc1nc2ccc(Cl)cc2[nH]1)NCc1ccco1 | -51.8% |
| O=C(C1CCN(Cc2cccs2)CC1)N1CCN(Cc2ccc3c(c2)OCO3)CC1.O=C(O)C(=O)O | -14.5% |
| Cc1csc(NC(=O)CCc2c(C)nc3cc(-c4ccc(Cl)cc4)nn3c2C)n1 | -2.4% |
| COc1ccccc1C(=O)N1CCN(c2nc3cc(C)c(C)cc3cc2C#N)CC1 | -2.28% |

| Structure (SMILES) | hERG current change (%, negative = inhibition) at 10uM |
| --- | --- |
| CCCCOc1ccc(NC(=O)CN2CCN(Cc3ccccc3)CC2)cc1 | -49.4% |
| COc1cc2c(cc1OC)CN(CC(=O)Nc1ccc(F)cc1)CC2 | -7.62% |
| CC1CCN(S(=O)(=O)c2ccc3c4c2CC(=O)N4CC(C)S3)CC1 (stereo not drawn) | 7.22% |
| Cc1ccc(-c2nc(CS(=O)CC(=O)NCCN(CC(C)C)CC(C)C)c(C)o2)cc1 (stereo not drawn) | -19.4% |
| Cc1ccccc1SCC(=O)Nc1cc(C(F)(F)F)ccc1N1CCOCC1 | -1.77% |
| CCOC(=O)N1CCN(C(=O)c2ccc3c(=O)n(Cc4ccc(Cl)cc4)c(=S)[nH]c3c2)CC1 | 4.36% |
| NCCSc1c(-c2ccc(Cl)cc2)[nH]c2ccccc12 | -84.3% |
| Cc1ccc(C)c(OCC(=O)N2CCN(Cc3ccc4c(c3)OCO4)CC2)c1 | -23.3% |
| CCCn1c(=NC(C)=O)c(C(=O)OCC)cc2c(=O)n3ccccc3nc21 | -9.98% |
| Cn1c(Cc2cccs2)nnc1SCC(=O)Nc1ccccc1F | 1.93% |
| COc1ccc(-c2nc(CN3CCC(C(=O)N4CCOCC4)CC3)c(C)o2)cc1C | -6.98% |
| COc1cc(CNc2ccc(N3CCOCC3)c(C(=O)O)c2)ccc1OCC(N)=O | -6.95% |
| C=CCN1CCN(C(=O)c2cc3c(s2)CCCC3)CC1 | -19.3% |
| CCn1cc(C(=O)Nc2ccc(F)c(F)c2)cn1 | 7.43% |
| O=C(O)CC1OCC=C2CN3CCC45C6=CC(=O)C(=O)C([N+](=O)[O-])=C6NC4C1C2CC35 (stereo not drawn) | 10.1% |
| COc1ccc(CCNC(=O)c2cccs2)cc1 | 10.9% |
| CC(=O)CCCCn1cnc2c1c(=O)n(C)c(=O)n2C | 20.7% |
| Cc1ccc(OCCn2c(C)nc3ccccc32)cc1 | 3.94% |
